Compound activity from PubChem.
PI5P4Ka inh: PI5P4K alpha (human) kinase inhibition; P48426; PI5P4Kalpha enzyme, ADP-Glo luminescence, 60 min; active compounds read low; max response, %; 330,000 tested, 1.2% active; active = max response of -50% or lower; inconclusive = between -30% and -50%; inactive = -30% or higher; also: value at the top dose of about 77 µM; % is scaled to controls: 0 for no effect and ±100 for the full control effect
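Luminescence from ADP-Glo served as readout of PI5P4Kalpha activity in a qHTS format. Reaction: enzyme, substrate, compound, ATP at 5 microM final, 60 min at RT.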
Pin1 inh: blocks the human prolyl isomerase Pin1 | Q13526 | Pin1 FP peptide displacement, HiFluor488, 10 min | Potency, µM (highest dose often 115 µM), inactives show top-dose activity, negative = inhibition, hits mostly inhibitors | 390,000 tested, 0.009% active | AID 504891; active = well fitted inhibition curve with a large enough effect in the polarisation, with a control signal flat, not every such curve was filed as active; inconclusive = small, poorly fitted or top-dose-only effect, or effect the other way, or a change in a side signal; inactive = no such curve, though single readings can be large or run the other way; the % refers to the polarisation; also: potency is read from the fitted curve at half-maximal effect; % is scaled to controls: 0 for no effect and ±100 for the full control effect
Tb PFK inh-1: inhibitors of T. brucei phosphofructokinase | O15648 | T. brucei PFK, ADP-Glo luminescence | Potency, µM (top dose mostly 57.5 µM), inactives show at the top dose activity, negative = inhibition, actives largely listed as inhibitors | 330,000 tested, 0.17% active | AID 485367;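 also: potency is read from the fitted curve at half-maximal effect; 0% = uninhibited 1x PFK enzyme wells and -100% = no-enzyme wells; nearly all actives have a fitted effect of over 60% in size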
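PFK 1.25 nM, F6P 0.5 mM, ATP 0.1 mM, 0.1 M TEA pH 8.0, 5 mM MgCl2, 0.01% Tween20, 0.1% BSA; 45 min RT. ADP-Glo readout. qHTS titration up to 57 uM; curves fitted, compounds curve-classed.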
Tb PGK inh: inhibitors of T. brucei phosphoglycerate kinase; PGK/GAPDH coupled, Kinase-Glo luminescence, 60 min; Potency, µM (titrated, usually from 57.5 µM), inactives show at the highest dose activity change, negative = inhibition, actives largely listed as inhibitors; 380,000 tested, 0.043% active; AID 602233; also: potency is read from the fitted curve at half-maximal effect; % is scaled to controls: 0 for no effect and ±100 for the full control effect; nearly all actives have a fitted effect of over 60% in size
Target sequence (P07378 whole entry, looked up): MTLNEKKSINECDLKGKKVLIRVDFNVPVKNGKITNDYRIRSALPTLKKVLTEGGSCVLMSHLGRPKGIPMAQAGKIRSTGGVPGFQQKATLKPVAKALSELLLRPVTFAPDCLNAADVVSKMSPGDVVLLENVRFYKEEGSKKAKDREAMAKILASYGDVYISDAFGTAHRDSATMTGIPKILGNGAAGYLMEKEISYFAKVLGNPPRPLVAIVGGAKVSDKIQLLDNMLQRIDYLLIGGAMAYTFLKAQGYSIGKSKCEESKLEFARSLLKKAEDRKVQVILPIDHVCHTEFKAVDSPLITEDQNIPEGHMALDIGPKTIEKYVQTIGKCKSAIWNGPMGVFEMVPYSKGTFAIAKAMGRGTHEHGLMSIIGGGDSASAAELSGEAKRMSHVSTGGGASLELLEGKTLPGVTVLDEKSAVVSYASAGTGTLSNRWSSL
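Recombinant glycosomal PGK reaction used 1,3-bisphosphoglycerate generated in-well by GAPDH (100nM final) in 100mM TEA pH 7.6, 5mM MgCl2, 0.01% Tween-20. After 60 minutes at room temperature, ATP was read by Kinase-Glo Plus luminescence end-point.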
PI4K2A block: inhibitors of human PI4K2A. purified PI4K2A, ADP-Glo luminescence, 1 h; active compounds read low. activity change, negative = inhibition, % at 76.9 µM. AID 1346378. 420,000 tested, 0.13% active. Q9BTU6; in the data active = activity change below about -50%; inconclusive = mostly about -30% to -49%;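 also: -100% = wells without enzyme as full effect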
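PI4K2A activity was measured by ADP-Glo luminescence: enzyme (4 ug/mL stock) and phosphatidylinositol (1.2 mM stock) in Tris pH 7.5/MgCl2/EGTA/Triton X-100 buffer were reacted with ATP (300 microM stock) for one hour at ambient temperature.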
TbPFK ATP: Tb phosphofructokinase inhibition, orthogonal luminescence | shares compounds with Tb PFK inh-1 | Tb PFK enzyme, ATP depletion, Kinase-Glo Plus luminescence | Potency, µM (doses to about 57.5 µM), inactives show at the top dose inhibition | 1,100 tested, 47% active; calls by dose curve; also: potency is read from the fitted curve at half-maximal effect; nearly all actives have a fitted effect of over 60% in size
Tb PFK inh-2: validation of T. brucei phosphofructokinase inhibitors; shares compounds with Tb PFK inh-1; purified T. brucei PFK, ADP-Glo luminescence, 45 min; Potency, µM (titrated, usually from 57.5 µM), for inactives: top-dose activity change, negative = inhibition, usual class: inhibitors; 1,100 tested, 41% active; AID 504637;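 also: potency is read from the fitted curve at half-maximal effect; plate controls were full PFK enzyme control for no effect and no enzyme control for full effect; nearly all actives have a fitted effect of over 60% in size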
Active calls of the source: *; i = inactive; ? = inconclusive; / = no result given. Many of the other results were omitted from the sample, so hits are more common in it than they were. Unless noted, calls follow the shape of the dose curve; as a rule, active = well fitted curve in the direction sought with a large enough effect; inconclusive = small, poorly fitted or top-dose-only effect, or another doubt; inactive = no such curve, though single readings can be large; an effect the other way counts as inactive or inconclusive.

SMILES	PI5P4Ka inh	Pin1 inh	Tb PFK inh-1	Tb PGK inh	PI4K2A block	TbPFK ATP	Tb PFK inh-2
Cc1ccc(-c2cn3c(=S)[nH]nc3s2)cc1	-19	0%	?	i	2	0.67µM*	?
O=[N+]([O-])c1ccc(Nc2ccccc2)cc1	2	-8%	0%	-5%	0	/	/
CC(=NCCCn1ccnc1)c1c(O)n(-c2ccccc2)c(=O)[nH]c1=O	3	0%	0%	i	-2	/	/
COc1ccc(NC(=O)CN2C(=O)C(C)N=C(c3ccccc3F)c3cc(Cl)ccc32)c(OC)c1 (stereo unspecified)	/	5%	/	1%	4	/	/
O=C(CN1CC(c2ccccc2)CC1=O)Nc1ccc(F)cc1 (stereo unspecified)	-1	0%	3%	i	2	/	/
N#Cc1ccc(OCC(=O)Nc2cccc(S(=O)(=O)NC3=NCCCCC3)c2)cc1	?	14%	6µM*	-10%	-3	3.8µM*	6µM*
COc1ccccc1CC(=O)Nc1ccc2c(c1)C(=O)NC2=O	4	29%	?	i	-3	?	?
O=c1cc(-c2ccccc2)oc2cc(O)c(O)c(O)c12	-74*	?	7.6µM*	-14%	-4	2.7µM*	5.4µM*
Cc1cccc(C(=O)Nc2ccc3c(c2)C(=O)NC3=O)c1	0	23%	?	-3%	-6	?	30µM*
CCOC(=O)c1[nH]c(C)c(/C(O)=C2\C(=O)C(=O)N(CCCn3ccnc3)C2c2ccncc2)c1C (stereo unspecified)	-3	-7%	24µM*	-5%	-1	12µM*	27µM*
CCOC(=O)C1(c2ccccc2)CCN(CC(=O)Nc2ccc(C)cc2)CC1	4	-3%	-4%	-2%	-7	/	/
O=C(NNC(=O)c1ccc2nonc2c1)Nc1ccc(Cl)cc1	3	3%	15µM*	0%	1	?	?
N=C(N)c1ccc(CS(=O)(=O)F)cc1	/	/	/	/	-2	/	/
CCN(CC)CCN1C(=O)CN=C(c2ccccc2F)c2cc(Cl)ccc21	/	/	/	/	2	/	/
CC(NC(=O)c1ccco1)C(=O)N1CCN(c2cccc(C(F)(F)F)c2)CC1 (stereo unspecified)	-1	0%	?	i	-3	14%	-10%
O=C(COc1ccc(Cl)cc1)N1CCN(Cc2ccc([N+](=O)[O-])cc2)CC1	2	-11%	-23%	-8%	3	/	/
CC(C)C1O/C(=N/C(=O)Nc2ccc(Cl)c(Cl)c2)NC1=O (stereo unspecified)	10	-1%	9.5µM*	7%	-3	24µM*	27µM*
Oc1ccc2[nH]cc(CCCCN3CC=C(c4ccccc4)CC3)c2c1	/	/	/	/	0	/	/
O=c1c2ccccc2nc(-c2ccccc2)n1-c1ccccc1O	-1	3%	0%	i	1	/	/
O=C(Nc1n[nH]c(=S)s1)c1ccco1	-61*	-13%	?	-3%	-9	5.4µM*	12µM*
FC(F)(F)c1cccc(N2CCNCC2)c1	/	/	-11%	/	/	/	/
NC(N)=NOCC[C@H](N)C(=O)O	/	/	/	/	-3	/	/
Cc1ccc(NC2c3ncccc3C(=O)N2c2ccccc2C)cc1C (stereo unspecified)	-1	1%	?	-2%	-8	19µM*	?
CCOCCSc1nc2c(c(-c3cccs3)c1C#N)CC/C2=C/c1cccs1	-17	?	-3%	4%	1	/	/
